# KB-3-1 cytotox: kills parental KB-3-1 adenocarcinoma cells; KB-3-1 viability, CellTiter-Glo ATP luminescence, 72 h; Potency, µM (titrated, usually from 46.1 µM), actives largely listed as cytotoxic; 1.4% of 400,000 active; AID 1347075; further: on the % scale 0 is the no-effect control and ±100 the full control effect; nearly all actives have a fitted effect of over 60% in size
#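 KB-3-1 cells, DMEM (no phenol red) + 10% FBS; compound by pin transfer, 72 h, 37 °C. Readout: CellTiter-Glo luminescence after 10 min. Data normalized, curve-fitted.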
# HepG2 tox-1: HepG2 cytotoxicity, counter-screen for TGF-b inhibitors; HepG2 CAGA-GFP viability, ATP luminescence, 18 h; 0.76% of 410,000 active; Potency, µM (top dose mostly 46.1 µM), without a hit: at the highest dose activity change, negative = cytotoxicity, usual class: cytotoxic; AID 588856
#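 HepG2 CAGA-GFP cells (1000/well, DMEM with 1% FBS) received compound, then TGF-beta at 500 pg/mL final, and were incubated 18 hours at 37 degrees C. Viability was read by CellTiter-Glo luminescence. Media-only wells were set as complete cell-killing and DMSO as no toxicity.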
# ATXN2 expr inh: reduces ATXN2 reporter expression in HEK-293 cells; HEK-293 ATXN2-luciferase reporter, luminescence, 24 h; Potency, µM (doses to about 57 µM), inactives show at the highest dose activity change, negative = inhibition, most hits filed as inhibitors; 0.72% of 360,000 active; AID 1745845; further: on the % scale 0 is the no-effect control and ±100 the full control effect; nearly all actives have a fitted effect of over 55% in size
#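 qHTS (up to 57 uM final) was run with 24 h compound exposure of reporter cells at 37 °C. Each well was multiplexed: SteadyGlo luminescence measured ATXN2-luciferase expression after a fluorogenic Gly-Phe-AFC viability readout (25 uM final).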
# TGFb inhibitor: blocks TGF-b signaling. AID 588855. 1.2% of 410,000 active. Potency, µM (doses to about 46.1 µM), for inactives: at the top dose activity, negative = inhibition, most hits filed as inhibitors. HepG2 CAGA-GFP TGF-b/SMAD3 reporter, GFP fluorescence, 18 h; TGF-beta stimulated, 500 pg/mL final; further: on the % scale 0 is the no-effect control and ±100 the full control effect; nearly all actives have a fitted effect of over 65% in size
#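 GFP signal (ex488/em500-530) from TGF-beta-stimulated HEPG2 CAGA-GFP cells, 500 pg/mL final, 18 h at 37 degrees C in DMEM plus 1% FBS, normalized to unstimulated and DMSO-stimulated controls.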
# KB-V1 cytotox: kills drug-selected multidrug resistant KB-V1 cells; Potency, µM (doses to about 46.1 µM), hits mostly cytotoxic; 3.4% of 400,000 active; KB-V1 MDR cells viability, CellTiter-Glo, 72 h; further: on the % scale 0 is the no-effect control and ±100 the full control effect; nearly all actives have a fitted effect of over 60% in size
#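 Potencies derive from concentration-effect curves fitted to normalized luminescence (CellTiter-Glo) of KB-V1 cells treated for 72 h at 37 degrees C in phenol-red-free DMEM containing 10% FBS.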
# ATXN viability: viability counter-screen for ATXN expression inhibitors; S2 cells (HEK-293 line with an ATXN2-luciferase reporter) viability, CellTiter-Fluor protease fluorescence, 24 h; Potency, µM (highest dose often 56.7 µM), hits mostly cytotoxic; 0.49% of 400,000 active; AID 651635; further: nearly all actives have a fitted effect of over 40% in size
# TGFb CAGA inh: TGF-b pathway inhibition, cherry-pick retest; AID 720534; shares compounds with TGFb inhibitor; 63% of 1,600 active; Potency, µM (series often up to 46.1 µM), without a hit: top-dose activity, negative = inhibition, most hits filed as inhibitors; HepG2 CAGA-GFP TGF-b reporter, GFP fluorescence, 18 h; cells stimulated with TGF-beta, 500 pg/mL; further: on the % scale 0 is the no-effect control and ±100 the full control effect; nearly all actives have a fitted effect of over 65% in size
# HepG2 tox-2: toxic to HepG2 cells in TGF-b counterscreen; HepG2 CAGA-GFP viability, ATP luminescence, 18 h; cells stimulated with TGF-beta, 500 pg/mL; 27% of 1,600 active; shares compounds with TGFb inhibitor; AID 720535; Potency, µM (series often up to 46.1 µM), for the others: at the top dose activity, negative = cytotoxicity, actives largely listed as inhibitors; further: on the % scale 0 is the no-effect control and ±100 the full control effect; nearly all actives have a fitted effect of over 70% in size
# TGFb CCL64 inh: blocks TGF-b signaling in CCL64 reporter cells | shares compounds with TGFb inhibitor | CCL64 CAGA-GFP reporter, TGF-b stimulated, GFP fluorescence, 18 h | Potency, µM (series often up to 46.1 µM), for the others: at the highest dose activity, negative = inhibition, actives largely listed as inhibitors | 41% of 1,600 active | AID 720536; further: nearly all actives have a fitted effect of over 65% in size
# COP TGFb inh: TGF-b inhibition validated with COP promoter. shares compounds with TGFb inhibitor. HepG2 COP-GFP TGF-b reporter, GFP fluorescence, 18 h; cells stimulated by added recombinant TGF-beta. Potency, µM (series often up to 46.1 µM), without a hit: at the top dose activity, negative = inhibition, most hits filed as inhibitors. 3% of 1,600 active. AID 720537; further: nearly all actives have a fitted effect of over 70% in size
# * = called active by the depositor; i = inactive; ? = inconclusive; nt = no result given. An excerpt weighted towards active compounds, which were near 5.9% of everything screened. The call rests on the fitted dose curve; in most records, active means well fitted curve in the direction sought with a large enough effect; inconclusive means small, poorly fitted or top-dose-only effect, or another doubt; inactive means no such curve, though single readings can be large; an effect the other way counts as inactive or inconclusive. Potency means the concentration at half of the fitted maximal effect.
SMILES,KB-3-1 cytotox,HepG2 tox-1,ATXN2 expr inh,TGFb inhibitor,KB-V1 cytotox,ATXN viability,TGFb CAGA inh,HepG2 tox-2,TGFb CCL64 inh,COP TGFb inh
O=C1c2ccccc2C(=O)N1CCCc1cn(C[C@H]2CC[C@H](Cn3cc(CCCN4C(=O)c5ccccc5C4=O)nn3)O2)nn1,i,-6%,-4%,-3%,i,i,nt,nt,nt,nt
CCCSCCCNC(=O)CN1C(=O)COc2ccc(S(=O)(=O)N3CCCCCC3)cc21,i,-18%,-1%,?,i,?,nt,nt,nt,nt
CCNC(=O)CCCC=CC[C@@H]1[C@H](C=CC(O)CCc2ccccc2)[C@@H](O)C[C@@H]1O (stereo partly drawn),nt,nt,-3%,nt,nt,nt,nt,nt,nt,nt
CSc1nnc(CCNC(=O)/C=C/c2cccc(F)c2)n1-c1ccc(F)cc1,nt,nt,nt,nt,nt,i,nt,nt,nt,nt
Cc1ccccc1CNC(=O)C1CCCN(c2nnc(-n3c(C)ccc3C)s2)C1 (stereo not drawn),i,-24%,2%,?,?,i,nt,nt,nt,nt
COc1ccc(NC(=O)C(C)N2c3cccc4cccc(c34)S2(=O)=O)cc1 (stereo not drawn),i,-37%,-7%,7%,i,i,nt,nt,nt,nt
Cc1cn2nc(N)c3ccccc3c2n1,i,-12%,4%,2%,i,i,nt,nt,nt,nt
CCOc1ccc(CCN2C(=S)N([C@@H](CC(C)C)CN3CCC[C@@H]3CN3C(=S)NC[C@@H]3CC(C)C)C[C@@H]2Cc2ccc(O)cc2)cc1,?,-44%,?,6.3µM*,i,13µM*,?,?,18µM*,68%
CC(=O)Nc1ccc2sn(-c3ccccc3)c(=O)c2c1,i,-57%,-27%,?,i,?,nt,nt,nt,nt
CC(=Nc1ccccc1)C1=C(O)C(Cc2ccccc2)NC1=O (stereo not drawn),0.0065µM*,1%,21%,?,i,?,?,-7%,3.3µM*,-17%
Cc1ccc(-c2ccc(CN3C(C(C)C)C(=O)N(Cc4cn(CCC5OCCO5)nn4)CCS3(=O)=O)cc2)c(C)c1 (stereo not drawn),?,-76%,?,11µM*,?,?,23µM*,?,23µM*,-21%
COc1cc(/C=C(\C#N)c2nc3ccccc3[nH]2)cc(Br)c1OCc1ccccc1,i,-29%,?,11µM*,i,nt,?,?,-19%,22%
CNC(=O)CCc1nc(-c2ccc(C(C)(C)C)cc2)no1,i,2%,23%,-3%,i,i,nt,nt,nt,nt
Cc1cc(C(=O)Nc2c(C)nn(Cc3ccc(Cl)cc3)c2C)no1,i,-2%,nt,-2%,i,i,nt,nt,nt,nt

# High-throughput results as filed in PubChem.
